Rows were chosen to be rich in hits. Some 1.8% of all compounds tested hit in one or more screens of this group.
Tb PGK inh: T. brucei PGK inhibition; P07378; PGK/GAPDH coupled, Kinase-Glo luminescence, 60 min; Potency, µM (top dose mostly 57.5 µM), actives largely listed as inhibitors; hit rate 0.043% among 380,000; also: nearly all actives have a fitted effect of over 60% in size
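Recombinant glycosomal PGK reaction used 1,3-bisphosphoglycerate generated in-well by GAPDH (100nM final) in 100mM TEA pH 7.6, 5mM MgCl2, 0.01% Tween-20. After 60 minutes at room temperature, ATP was read by Kinase-Glo Plus luminescence end-point.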
GLP-1R inv ag: acts as inverse agonist at human GLP-1 receptor. P43220. HEK293 GLP-1R CRE-luciferase, luminescence, 24 h; GLP-1R form is constitutively active. Potency, µM (doses to about 38.3 µM), actives largely listed as inhibitors. hit rate 1.6% among 410,000; also: nearly all actives have a fitted effect of over 55% in size
Target sequence (P43220 whole entry, looked up): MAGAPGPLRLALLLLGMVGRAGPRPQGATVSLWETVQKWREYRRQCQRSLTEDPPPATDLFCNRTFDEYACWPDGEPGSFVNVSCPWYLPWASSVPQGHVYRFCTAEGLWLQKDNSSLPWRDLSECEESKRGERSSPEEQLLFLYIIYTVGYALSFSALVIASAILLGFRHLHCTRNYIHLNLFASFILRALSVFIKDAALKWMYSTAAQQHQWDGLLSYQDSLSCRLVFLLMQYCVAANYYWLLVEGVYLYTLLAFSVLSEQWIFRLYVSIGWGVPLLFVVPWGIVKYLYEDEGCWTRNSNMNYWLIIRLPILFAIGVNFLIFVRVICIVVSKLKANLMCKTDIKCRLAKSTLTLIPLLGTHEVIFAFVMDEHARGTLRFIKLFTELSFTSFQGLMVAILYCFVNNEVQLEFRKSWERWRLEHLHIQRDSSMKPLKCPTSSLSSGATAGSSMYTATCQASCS
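qHTS in 1536-well format: reporter HEK293 cells expressing constitutive GLP-1R activity in DMEM + 10% Nu serum, 24 hr with compounds at 37 deg C, luminescence read after 12 min with detection reagent.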
Pin1 inhibitor: blocks the human prolyl isomerase Pin1. Q13526. Pin1 FP peptide displacement, HiFluor488, 10 min. Potency, µM (top dose mostly 115 µM), actives largely listed as inhibitors. hit rate 0.009% among 390,000. AID 504891; active = well fitted inhibition curve with a large enough effect in the polarisation, with a control signal flat, not every such curve was filed as active; inconclusive = small, poorly fitted or top-dose-only effect, or effect the other way, or a change in a side signal; inactive = no such curve, though single readings can be large or run the other way; the % refers to the polarisation
Target sequence (Q13526 whole entry, looked up): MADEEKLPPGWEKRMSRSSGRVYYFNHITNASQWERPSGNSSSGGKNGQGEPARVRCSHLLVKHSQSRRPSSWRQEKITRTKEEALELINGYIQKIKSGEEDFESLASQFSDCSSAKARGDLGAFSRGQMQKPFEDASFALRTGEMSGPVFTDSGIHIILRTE
HEK293 tox: cytotoxicity in counter-screen for GLP-1R inverse agonists; Potency, µM (doses to about 38.3 µM), usual class: inhibitors; hit rate 0.13% among 410,000; HEK293 cAMP-luciferase reporter cells, luminescence, 24 h;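 also: loss of luciferase light is scored as toxicity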
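Luminescence readout: signal drop marks cytotoxicity. Plated cells grew 12 h at 37 °C, 5% CO2, received 23 nL compound for 24 h, then got luciferase reagent, read after 12 min at RT.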
Tb PFK inh-1: blocks T. brucei phosphofructokinase. T. brucei PFK, ADP-Glo luminescence. O15648. AID 485367. Potency, µM (highest dose often 57.5 µM), usual class: inhibitors. hit rate 0.17% among 330,000; also: nearly all actives have a fitted effect of over 60% in size
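Luminescent ADP detection (ADP-Glo, two-step: ATP depletion then ADP-to-ATP conversion for luciferase) reported PFK activity after 45 min room-temperature reaction of 1.25 nM enzyme with 0.5 mM F6P and 0.1 mM ATP at pH 8.0.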
GLP1R ag: GLP-1 receptor (human) agonism. P43220. HEK293 GLP-1R CRE-luciferase, luminescence, 4-6 h; cells express a hypersensitive GLP-1R form. hit rate 0.007% among 380,000. Potency, µM (titrated, usually from 45.6 µM), most hits filed as activators
TbPFK ATP: Tb phosphofructokinase inhibition, orthogonal luminescence | shares compounds with Tb PFK inh-1 | hit rate 47% among 1,100 | Potency, µM (series often up to 57.5 µM) | Tb PFK enzyme, ATP depletion, Kinase-Glo Plus luminescence; calls by dose curve; also: nearly all actives have a fitted effect of over 60% in size
Tb PFK inh-2: validation of T. brucei phosphofructokinase inhibitors; Potency, µM (series often up to 57.5 µM), hits mostly inhibitors; purified T. brucei PFK, ADP-Glo luminescence, 45 min; AID 504637; shares compounds with Tb PFK inh-1; hit rate 41% among 1,100; also: nearly all actives have a fitted effect of over 60% in size
A number is an active result; [ ] = dose if it differs, or a comment. Unless noted, calls follow the shape of the dose curve; as a rule, active = well fitted curve in the direction sought with a large enough effect; inconclusive = small, poorly fitted or top-dose-only effect, or another doubt; inactive = no such curve, though single readings can be large; an effect the other way counts as inactive or inconclusive.

Results for Cc1ccc(NC(=S)NCc2ccc3c(c2)OCO3)cc1 ?
Tb PGK inh: inactive; GLP-1R inv ag: inconclusive; Pin1 inhibitor: inactive; HEK293 tox: inconclusive; Tb PFK inh-1: inactive; GLP1R ag: inactive

What do the screens show for `O=C(COc1ccc(Cl)cc1)Nc1ccc2[nH]ncc2c1`?
Tb PGK inh: inactive; GLP-1R inv ag: inactive; Pin1 inhibitor: inactive; HEK293 tox: inactive; Tb PFK inh-1: inconclusive; GLP1R ag: inactive; TbPFK ATP: 17µM; Tb PFK inh-2: 24µM

How did CN(C)c1ccc(C2CC(c3c(O)n(C4CCCCC4)c(=O)[nH]c3=O)=Nc3ccccc3S2)cc1 (stereo not drawn) do in these assays?
GLP-1R inv ag: inconclusive; Pin1 inhibitor: inactive; HEK293 tox: inactive

Results for CC(=O)Oc1ccc(CC(C(=O)O)N2C(=O)c3ccccc3C2=O)cc1 (stereo not drawn) ?
Tb PGK inh: 31.6µM; GLP-1R inv ag: inactive; Pin1 inhibitor: inactive; HEK293 tox: inactive; Tb PFK inh-1: inconclusive; GLP1R ag: inactive; TbPFK ATP: 16.9µM; Tb PFK inh-2: inconclusive

Results for C=CCC1(C(C)CCC)C(=O)NC(=O)NC1=O (stereo not drawn) ?
GLP1R ag: inactive

Results for O=C(CN1C(=O)c2ccccc2C1=O)NCCc1c[nH]c2ccc(Cl)cc12 ?
Tb PGK inh: inactive; GLP-1R inv ag: inactive; Pin1 inhibitor: inactive; HEK293 tox: inactive; Tb PFK inh-1: inconclusive; GLP1R ag: inactive; TbPFK ATP: 21µM; Tb PFK inh-2: 30µM

What do the screens show for `CS(=O)(=O)c1ccc(C(=O)C2C(=O)CCCC2=O)c([N+](=O)[O-])c1`?
GLP1R ag: inactive

How did CN(C)S(=O)(=O)c1cc(NC(=O)COC(=O)Cc2ccccc2)ccc1Cl do in these assays?
Tb PGK inh: inactive; GLP-1R inv ag: inactive; Pin1 inhibitor: inactive; HEK293 tox: inactive; Tb PFK inh-1: inactive; GLP1R ag: inactive

Results for CCOC(=O)Cc1csc(-n2sc3ccccc3c2=O)n1 ?
Tb PGK inh: inactive; GLP-1R inv ag: inactive; Pin1 inhibitor: inactive; HEK293 tox: inactive; Tb PFK inh-1: 11µM; GLP1R ag: inactive; TbPFK ATP: inconclusive; Tb PFK inh-2: inconclusive

Results for O=C(Nc1n[nH]c(=S)s1)c1ccco1 ?
Tb PGK inh: inactive; GLP-1R inv ag: inactive; Pin1 inhibitor: inactive; HEK293 tox: inactive; Tb PFK inh-1: inconclusive; GLP1R ag: inactive; TbPFK ATP: 5.4µM; Tb PFK inh-2: 12µM

Results for CSc1ccc(CN2CCC2(C)C(=O)Nc2cccc(NS(C)(=O)=O)c2)cc1 (stereo not drawn) ?
GLP-1R inv ag: inconclusive; HEK293 tox: inactive; GLP1R ag: inactive

What do the screens show for `O=C(CCS(=O)(=O)c1ccc(Br)cc1)Nc1ccc(Br)cc1F`?
Tb PGK inh: inactive; GLP-1R inv ag: inactive; Pin1 inhibitor: inactive; HEK293 tox: inactive; Tb PFK inh-1: inconclusive; GLP1R ag: inactive; TbPFK ATP: inconclusive; Tb PFK inh-2: inconclusive

Results for CCOC(=O)C/C(C)=N/NC(=O)CNc1cccc(Cl)c1C ?
Tb PGK inh: inactive; GLP-1R inv ag: inactive; Pin1 inhibitor: inactive; HEK293 tox: inactive; Tb PFK inh-1: 24µM; GLP1R ag: inactive; TbPFK ATP: inactive; Tb PFK inh-2: inactive

How did CCCCN1CCS(=O)(=O)N(Cc2ccccc2Br)CC(C(=O)OC)C1 (stereo not drawn) do in these assays?
Tb PGK inh: inactive; GLP-1R inv ag: inconclusive; Pin1 inhibitor: inactive; HEK293 tox: inactive; Tb PFK inh-1: inactive; GLP1R ag: inactive

What do the screens show for `COc1cccc(-c2nc3c(C#N)c[nH]n3c2NC2CCCCC2)c1OC`?
Tb PGK inh: inactive; GLP-1R inv ag: inactive; Pin1 inhibitor: inactive; HEK293 tox: inconclusive

Results for COc1cccc(NC(=S)Nc2ccc(O)cc2)c1 ?
Tb PGK inh: inactive; GLP-1R inv ag: inactive; Pin1 inhibitor: inactive; HEK293 tox: inactive; Tb PFK inh-1: inconclusive; GLP1R ag: inactive; TbPFK ATP: inconclusive; Tb PFK inh-2: inactive

How did O=c1c2ccccc2nc(N2CCCC2)n1-c1ccccc1 do in these assays?
Tb PGK inh: inactive; GLP-1R inv ag: 3.2µM; Pin1 inhibitor: inactive; HEK293 tox: inactive; Tb PFK inh-1: inactive; GLP1R ag: inactive

How did Cc1ccccc1NC(=O)Nc1nc(C(N)C2CCCCC2)cs1 (stereo not drawn) do in these assays?
GLP-1R inv ag: inconclusive; HEK293 tox: inconclusive; GLP1R ag: inactive

How did O=C(CCl)N1CCN(C(=O)C2COc3ccccc3O2)CC1 (stereo not drawn) do in these assays?
Tb PGK inh: inactive; GLP-1R inv ag: inconclusive; Pin1 inhibitor: inactive; HEK293 tox: inconclusive; Tb PFK inh-1: inactive; GLP1R ag: inactive

What do the screens show for `O=C(O)c1ccccc1Nc1ccc([N+](=O)[O-])c2nonc12`?
Tb PGK inh: inactive; GLP-1R inv ag: inactive; Pin1 inhibitor: inactive; HEK293 tox: inconclusive; Tb PFK inh-1: inactive; GLP1R ag: inactive

Results for Cc1c(N=Cc2ccc(O)c(Br)c2)cccc1[N+](=O)[O-] ?
Tb PGK inh: inactive; GLP-1R inv ag: inactive; Pin1 inhibitor: inactive; HEK293 tox: inactive; Tb PFK inh-1: 26.9µM; GLP1R ag: inactive; TbPFK ATP: inconclusive; Tb PFK inh-2: inconclusive

Results for COc1cc(C2C3=C(COC3=O)Oc3cc4c(cc32)OCO4)ccc1O (stereo not drawn) ?
Tb PGK inh: inactive; GLP-1R inv ag: inconclusive; Pin1 inhibitor: inactive; HEK293 tox: inconclusive; GLP1R ag: inactive

How did Cn1cccc1/C=C1\C(=O)NC(=O)N(Cc2ccco2)C1=O do in these assays?
Tb PGK inh: inconclusive; GLP-1R inv ag: inactive; Pin1 inhibitor: inconclusive; HEK293 tox: inactive; Tb PFK inh-1: inactive; GLP1R ag: inactive

What do the screens show for `COc1ccc(OC)c2c1C(=O)C(Cl)=C(Cl)C2=O`?
Tb PGK inh: inactive; GLP-1R inv ag: inconclusive; Pin1 inhibitor: inconclusive; HEK293 tox: inconclusive; Tb PFK inh-1: 1.2µM; GLP1R ag: inactive; TbPFK ATP: 0.34µM; Tb PFK inh-2: 0.67µM

Results for COc1ccc2nc(NC(=O)c3nc(S(=O)(=O)Cc4cccc(C)c4)ncc3Cl)sc2c1 ?
Tb PGK inh: inactive; GLP-1R inv ag: inconclusive; Pin1 inhibitor: inconclusive; HEK293 tox: inconclusive

Results for Cc1cc(C)c2c(=O)n(CC(=O)NC3CCCC3)sc2n1 ?
Tb PGK inh: inactive; GLP-1R inv ag: inactive; Pin1 inhibitor: inactive; HEK293 tox: inactive; Tb PFK inh-1: 6µM; GLP1R ag: inactive; TbPFK ATP: inconclusive; Tb PFK inh-2: 5.4µM
